A selection: hits, their analogues and other compounds. The true share with any hit is near 0.35%.
PvdQ acylase – blocks Pseudomonas aeruginosa PvdQ acylase activity; purified PvdQ acylase, fluorescence plate reader; inhibition, % at 10 µM; 340,000 compounds, 0.063% hits; AID 488965; in the data active = inhibition above about 30%, passing the limit was not always enough;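 note: 0% = vehicle neutral wells and 100% = reference inhibitor wells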
PDI inh – PDI (human) enzyme inhibition | PDI insulin aggregation turbidity, A650, 90 min | inhibition, % at 10 µM | 350,000 compounds, 0.052% hits;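 active = mean inhibition across replicates of 30% or more, whatever share of single replicates reach that level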
Rtt109 Vps75 – blocks Candida albicans Rtt109/Vps75 acetyltransferase activity | inhibition, % at 34.9 µM | purified Rtt109/Vps75, ThioGlo CoA-SH fluorescence, 4 h | Q5AAJ8 | 330,000 compounds, 0.16% hits;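 active = inhibition of at least 50% in every replicate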
ERAP1 HTS inh – blocks human ERAP1 aminopeptidase activity. recombinant ERAP1, Leu-AMC fluorescence, 60 min. 340,000 compounds, 0.15% hits. inhibition, % at 10.7 µM. Q9NZ08. AID 652197;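 active = mean replicate inhibition of at least 30%, or all replicates individually reaching that 30% level; inactive = mean below 30% and not every replicate reaching it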;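 note: 0% = neutral control wells and 100% = L-leucinethiol positive control wells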
ERp5 inh – inhibitors of human ERp5. ERp5 insulin aggregation, absorbance 650 nm, 90 min. 350,000 compounds, 0.05% hits. inhibition, % at 9.99 µM;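 active = mean replicate inhibition above about 25%, with every replicate also reaching it, limit read from the data, passing the limit was not always enough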
Target sequence (Q15084 whole entry, looked up): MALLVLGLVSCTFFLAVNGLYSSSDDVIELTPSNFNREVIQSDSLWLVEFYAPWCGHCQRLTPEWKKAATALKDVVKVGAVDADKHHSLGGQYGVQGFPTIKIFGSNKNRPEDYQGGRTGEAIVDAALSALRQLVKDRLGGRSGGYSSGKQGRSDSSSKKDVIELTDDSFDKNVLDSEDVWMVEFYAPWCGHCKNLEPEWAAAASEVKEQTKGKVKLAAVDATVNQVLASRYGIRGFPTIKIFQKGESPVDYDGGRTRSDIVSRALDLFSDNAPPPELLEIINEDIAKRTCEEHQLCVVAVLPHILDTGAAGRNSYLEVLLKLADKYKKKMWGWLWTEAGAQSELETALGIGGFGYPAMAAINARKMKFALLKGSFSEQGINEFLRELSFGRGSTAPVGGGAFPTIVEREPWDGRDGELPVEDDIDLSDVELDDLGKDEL
* hit, by the source's call; ! = a repeat was not active.

Results for CC(C)NC(=O)N(C)C[C@@H]1Oc2cc(-c3cccnc3)ccc2S(=O)(=O)N([C@@H](C)CO)C[C@H]1C ?
ERAP1 HTS inh: -5.1; ERp5 inh: -4.6

What do the screens show for `COc1ccc(Oc2ccc(/C=C/C(=O)c3ccc(O)cc3)cc2[N+](=O)[O-])cc1`?
PvdQ acylase: -2.4; PDI inh: 99.4*; Rtt109 Vps75: 0.1; ERAP1 HTS inh: 4.1; ERp5 inh: -47.6

What do the screens show for `CCOC(=O)C[n+]1ccc2c([nH]c3ccccc32)c1C`?
PvdQ acylase: -16.8; PDI inh: -0.2; Rtt109 Vps75: -0.4; ERAP1 HTS inh: 51.2*; ERp5 inh: 1.7

What do the screens show for `CCOC(=O)c1sc2nc(C)nc(SCC(=O)N(C)C3CCS(=O)(=O)C3)c2c1C` (centres undefined)?
PvdQ acylase: -1.9; PDI inh: 18.0; Rtt109 Vps75: 50.5*; ERAP1 HTS inh: 7.8; ERp5 inh: 4.4

What do the screens show for `CCC(=O)NC[C@@H]1[C@@H](c2ccc(C3=CCCC3)cc2)[C@@H](CO)N1C(=O)CN(C)C`?
ERAP1 HTS inh: 0.8; ERp5 inh: 1.6

How did C[C@@H]1CCCCO[C@@H](CN(C)Cc2ccncc2)[C@@H](C)CN([C@@H](C)CO)C(=O)c2cc(NS(=O)(=O)c3cccs3)ccc2O1 do in these assays?
ERAP1 HTS inh: 1.9; ERp5 inh: 4.3

Results for COc1ccc(S(=O)(=O)N2CCN(c3ncccn3)CC2)cc1 ?
PvdQ acylase: -12.6; PDI inh: -0.8; Rtt109 Vps75: -1.5; ERp5 inh: 2.4

What do the screens show for `Cc1ccc(NC(=S)Nc2ccc(F)cc2)cc1C`?
PvdQ acylase: 2.6; PDI inh: 4.8; Rtt109 Vps75: 50.5*; ERAP1 HTS inh: 6.0; ERp5 inh: -34.0

Results for C[C@H](CO)N1C[C@H](C)[C@H](CN(C)Cc2ccncc2)Oc2ncc(C#Cc3ccccn3)cc2C1=O ?
ERAP1 HTS inh: 14.7; ERp5 inh: -2.8

How did COc1cc2nc(NCCCN3CCN(C)CC3)n3nc(-c4ccccc4)nc3c2cc1OC do in these assays?
PvdQ acylase: -19.5; PDI inh: -2.5; Rtt109 Vps75: 82.2*

Results for CC1CCN(S(=O)(=O)c2cc([N+](=O)[O-])ccc2Cl)CC1 ?
PvdQ acylase: -1.9; PDI inh: -1.1; ERAP1 HTS inh: -3.7; ERp5 inh: 3.6

How did O=C1NC2(CCCCC2)Cc2ccccc21 do in these assays?
PvdQ acylase: -8.8; PDI inh: 2.1

How did CCCNC(=O)c1c(O)c2cccc3c2n(c1=O)CCC3 do in these assays?
PvdQ acylase: 18.4; PDI inh: 5.0; Rtt109 Vps75: 17.2; ERAP1 HTS inh: 0.7; ERp5 inh: 1.0

What do the screens show for `COc1ccc(CNC(=O)C[C@H]2CC[C@@H](NC(=O)Nc3ccc4c(c3)OCO4)[C@@H](CO)O2)cc1`?
ERAP1 HTS inh: 0.7; ERp5 inh: 0.0

How did COc1ccccc1NC(=O)N1C[C@@H]2[C@H](c3ccccc31)[C@H](CO)N2C(=O)c1ccccc1 do in these assays?
ERAP1 HTS inh: 1.1; ERp5 inh: 0.6

Results for O=[N+]([O-])c1c(Nc2ccc(O)cc2)cc(Cl)c2nonc12 ?
PvdQ acylase: -5.3; PDI inh: -2.7; Rtt109 Vps75: 0.7; ERAP1 HTS inh: 42.2*; ERp5 inh: -1.0

Results for C[C@@H]1CN([C@@H](C)CO)C(=O)c2cc(NC(=O)Cn3cnnn3)ccc2O[C@H]1CN(C)Cc1ccc(Oc2ccccc2)cc1 ?
ERAP1 HTS inh: -0.2; ERp5 inh: -0.8

Results for C[C@H]1CN([C@@H](C)CO)C(=O)Cc2cc(NC(=O)C3CCCCC3)ccc2O[C@@H]1CN(C)Cc1ccncc1 ?
ERAP1 HTS inh: 0.5; ERp5 inh: 14.9

What do the screens show for `C[C@@H]1CN([C@H](C)CO)S(=O)(=O)c2ccc(C#CC3CCCCC3)cc2O[C@@H]1CN(C)Cc1cccnc1`?
ERAP1 HTS inh: 1.9; ERp5 inh: 5.1

How did CN(C)c1ccc(C=c2c3ccccc3n3c2cc(-c2ccccc2)[n+]3C)cc1 do in these assays?
PvdQ acylase: -6.2; PDI inh: -17.8; Rtt109 Vps75: 2.3; ERAP1 HTS inh: 12.1; ERp5 inh: -5.5

What do the screens show for `COc1ccc(Cc2nnc(SCC(=O)NC3(C#N)CCCCC3)n2N)cc1`?
PvdQ acylase: 19.6; PDI inh: 8.5; Rtt109 Vps75: 6.0; ERAP1 HTS inh: -0.4; ERp5 inh: 25.0*
